Source: PubChem BioAssay AID488890 (Southern Research Specialized Biocontainment Screening …, 2010)
Screen size: about 320,000 compounds; about 1,300 (0.41%) were called active. About 3% were inconclusive and are not listed. The rule behind the calls is not given here. These entries were drawn from the full list. Measured potencies and affinities stand elsewhere.

assay: growth inhibition of non-replicating M. tuberculosis (AID 488890); details: Mycobacterium tuberculosis non-replicating, at 25 µM, stronger effect = higher value;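 note: plate controls were DMSO cells for no effect and high antibiotic wells for full effect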

SMILES	inhibition [%]
CCOc1ccc(OCC(=O)c2c(O)c3ccccc3oc2=O)cc1	29.5
O=C(c1c(O)c2ccccc2oc1=O)C1CCC1	39
CC(=N)c1c(O)c2ccccc2oc1=O	-3.72
COc1ccc(OCC(=O)c2c(O)c3ccccc3oc2=O)cc1	23.3
Cc1ccccc1-c1nnc(SCC(=O)NC2CCCC2)n1C	0.83
C[C@H]1CN([C@@H](C)CO)C(=O)c2cc(NC(=O)C3CCCCC3)ccc2O[C@H]1CN(C)CC1CCCCC1	5.45
CCc1ccc(CNC(=O)c2ccc(OC)c(OC3CCN(C(C)C)CC3)c2)nc1	2.53
Cc1cccc(NC(=O)CCc2nnc3ccc(NCc4ccco4)nn23)n1	-10.9
COc1ccc(-c2cnn3c4c(c(C)nc23)CCN4C(C)C)cc1OC	6.73
CCOC(=O)Nc1ccc2c(c1)N(C(=O)CN)c1ccccc1CC2	22.7
CCOC(=O)Nc1ccc2c(c1)N(C(=O)CCN(C)C)c1ccccc1CC2	-1.89
CCOC(=O)Nc1ccc2c(c1)N(C(=O)CCN1CCOCC1)c1ccccc1S2	20.2
CCOC(=O)Nc1ccc2c(c1)Sc1ccccc1N2C(=O)CCN1CCOCC1	39.8
O=C(CN1CCCCCC1)Nc1cc(C(F)(F)F)ccc1Cl	1.63
COc1ccc(CNC(=O)C(NC(C)=O)C(C)C)cc1OC (configuration not stated)	-1.56
COc1ccc([N+](=O)[O-])cc1N(CC(O)CN1C(=O)NC(C)(C)C1=O)S(=O)(=O)c1ccccc1 (configuration not stated)	-14.2
Cc1nnc(NC(=O)C2=COCCO2)s1	-3.76
CCOC(=O)Nc1cccc(Cl)c1C	20.8
Cc1c(Cl)cccc1NC(=O)c1ccc(OCC(=O)NCc2ccccc2)cc1	-7.76
CCC(=O)c1ccc(OCC(=O)OCC(=O)NC2CCCCCC2)cc1	20.5
Cc1ccc(C(=O)NC2CCCC2)s1	56.2
O=C(NC1CCCC1)c1ccc(Cl)s1	75.8
CCOc1ccc(C(=O)NC2CCCCCCC2)cc1	77.1
CN(Cc1ccccc1)C(=O)COC(=O)c1cc(=O)c2ccccc2o1	-3.1

SMILES	inhibition [%]
COc1ccccc1C(=O)Nc1nc2cc3c(cc2s1)OCO3	-15.7
O=C(Nc1cc(F)ccc1F)c1ccc(-n2cncn2)c([N+](=O)[O-])c1	3.94
COc1ccc(NC(=O)C2CC(=O)n3ncnc3N2)cc1 (configuration not stated)	-0.6
COc1cc(-c2nc(-c3ccccc3)c(-c3cccs3)[nH]2)cc(OC)c1OC	-1.14
Cc1ccc(C(=O)NC(C)c2ccc(S(N)(=O)=O)cc2)s1 (configuration not stated)	-0.6
CC(=O)Nc1ccc(NC(=O)CSc2nnc(CC(C)O)n2-c2ccccc2)cc1 (configuration not stated)	-7.33
O=C(CN1CCN(S(=O)(=O)c2ccc(F)cc2)CC1)Nc1ccc(Cl)cn1	37.8
FC(F)(F)c1cccc(Cc2noc(CN3CCCC(CN4CCCC4)C3)n2)c1 (configuration not stated)	51
Cc1cccn2c(CNC3CCCc4ccccc43)c(C(=O)N3CCOCC3)nc12 (configuration not stated)	21.9
CCn1c(C)nc2cc(S(N)(=O)=O)ccc21	-15.1
CC(C)c1onc(C(=O)NCc2ccccc2)c1[N+](=O)[O-]	44.9
CCCc1nc(C)cc(N2CCN(c3ccccc3)CC2)n1	-3.49
Cc1cc(Cl)nc(-n2nc(C)cc2C)n1	27.1
Cc1cc(N2CCN(c3ccccc3)CC2)nc(N)n1	-1.71
Cc1cc(C)n(-c2nc3ccccc3nc2N2CCC(C)CC2)n1	34
COc1ccccc1OCc1ccc(C(=O)NCC2CCCO2)cc1 (configuration not stated)	1.26
Cc1cccc(N2CCN(C(=O)c3ccc(CS(=O)Cc4cccc(Cl)c4)o3)CC2)c1C (configuration not stated)	28.5
Cn1nc(C(=O)NCCN2CCOCC2)c2ccccc2c1=O	-5.46
CC(=O)n1cc(C=C2C(=O)NC(=O)NC2=O)c2ccccc21	0
CC(=O)O/C(=C\c1cn(C(C)=O)c2ccccc12)C(=O)O	-6.32
Cc1ccc2c(c1)N(C)/C(=C/c1cccc[n+]1CCO)S2	6.55
O=C(O)Cc1ccc(NS(=O)(=O)c2c(Cl)cccc2Cl)cc1	-11.9
CC(C)(C)Nc1nc(N2CCCC2)nc(N2CCCC2)n1	59.5
CCNc1nc(N2CCCC2)nc(N2CCCC2)n1	75.5

SMILES	inhibition [%]
CCOC(=O)[C@@H]1[C@H]2COc3cc(OC)ccc3[C@H]2N2C(=O)N(c3cccc(Cl)c3)C(=O)[C@]12C	1.05
O=C(NCCCN1CCOCC1)c1c(O)c2ccccc2[nH]c1=O	-0.01
COc1cc2[nH]c(=O)c(C(=O)NCCCN3CCOCC3)c(O)c2cc1OC	1.72
CCc1ccc(C(=O)Nc2cc3c(cc2Cl)OCCCO3)cc1	42
O=C(O)C1CCN(C(=O)CCN2C(=O)S/C(=C\c3ccccc3)C2=O)CC1	1.98
CCCCn1c(=O)c(CCC(=O)OCC(=O)Nc2cc(Cl)ccc2OC)nc2ccccc21	-2.09
COC(=O)[C@H](CCSC)NC(=O)NCCc1ccc(F)cc1	-16.4
CCCCn1c(=O)c2ccccc2n2c(=S)[nH]nc12	-11.3
CCCCCn1c(=O)c2ccccc2n2c(=S)[nH]nc12	-0.64
COC(=O)c1ccccc1Sc1snnc1C	-5.51
Cc1ccc(Sc2ncnc3onc(C)c23)cc1	72.5
Cc1ccccc1Sc1ncnc2onc(C)c12	5.13
COc1ccc(Sc2ncnc3onc(C)c23)cc1	58.2
CN(C)S(=O)(=O)c1ccc(NC(=O)COC(=O)C2CC3CCCC(C2)C3=O)cc1 (configuration not stated)	14.8
COc1ccc(-n2c(O)c(C=NCCCn3ccnc3)c(=O)[nH]c2=O)cc1	-3.58
Cc1cc(NC(=O)CN2CCN(c3ccccc3O)CC2)no1	3.86
CCCCn1c(=O)c(C=Nc2cc([N+](=O)[O-])ccc2OC)c(O)n(CCCCl)c1=O	64
CCCCN1CC(C(=O)NC2CCCCC2)CC1=O (configuration not stated)	-9.76
CCOc1ccc2oc(C(=O)OCC(=O)NCc3ccc(OC)cc3)c(C)c2c1	26.4
Cc1nn(C2CCS(=O)(=O)C2)c(Cl)c1/C=C/C(=O)OCC(=O)Nc1ccc2c(c1)OCO2 (configuration not stated)	3.18
O=C(c1cnn2c(C(F)(F)F)cc(-c3ccccc3)nc12)N1CCCCC1c1cccnc1 (configuration not stated)	22.6
Nc1ccc(-c2nc3ncccc3o2)c(O)c1	8.78
O=C1OC(Oc2ccccc2)(c2ccccc2)c2ccccc21 (configuration not stated)	-1.31
COc1ccc(CCNCC(O)COc2cccc(Br)c2)cc1 (configuration not stated)	45.7

SMILES	inhibition [%]
COc1ccccc1COCC(O)CNCCc1ccc(C(F)(F)F)cc1 (configuration not stated)	67.5
OC(CNCCc1ccccc1)COc1ccc(OCC(O)CNCCc2ccccc2)cc1 (configuration not stated)	59.6
OC(CNCc1ccccc1F)COc1cccc2ccccc12 (configuration not stated)	29.3
O=c1c2ccccc2nc(/C=C/c2ccc(F)cc2)n1-c1ccccn1	-7.61
Cc1ccnc(NC(=O)c2ccccc2NC(=O)c2ccccc2)c1	7.95
OCCCn1c(CCNc2nc(-c3ccc(F)cc3)cs2)nc2cc(C(F)(F)F)ccc21	26.8
CN(C)CCOc1ccc2ccccc2c1	-16.7
c1ccc2cc(OCCOCCOc3ccc4ccccc4c3)ccc2c1	-3.69
COC(C(=O)Nc1ccc(S(=O)(=O)Nc2ccc(F)cc2)cc1)c1ccccc1 (configuration not stated)	30.9
CCOc1ccc(C(C(=O)NCC2CCCO2)N(C(=O)c2snc(C(N)=O)c2N)c2cccc(F)c2)cc1 (configuration not stated)	3.71
O=C(NCCNC(=O)c1cnccn1)c1ccc(Cl)c(Cl)c1	5.99
O=C(NCCCNC(=O)c1cnccn1)c1ccc(Cl)c(Cl)c1	-0.84
CCc1ccc(OCC(=O)NCCN(C)C)c(Br)c1	5.23
COc1ccc(CC(=O)NNC(=O)COc2ccc(Br)cc2C)cc1OC	-13.1
Cc1cc(Cl)ccc1OCC(=O)NNC(=O)c1cccnc1	-9.52
COc1ccccc1OCC(=O)NNC(=O)c1cnccn1	3.6
Cc1ccc(C(=O)NNC(=O)COc2ccc(Cl)cc2C)o1	-11.3
COc1ccc(CC(=O)NNC(=O)c2cnccn2)cc1	-6.37
Cn1nc(C(=O)N2CCOCC2)c2ccccc2c1=O	-8.35
O=C(COc1ccccc1-c1ccccc1)c1ccccc1	50.1
COc1cc([C@@H]2CC=C(C(=O)O)[C@H](c3ccccc3)N2S(=O)(=O)c2ccc(C)cc2)cc(OC)c1OC	12.5
CCN(CC)C(=O)[C@H]1CC(CC(=O)NCCCOC)C(=O)N2CCc3c([nH]c4ccccc34)[C@]12C (some centres not stated)	-1.9
CC(=O)N1CCN(c2ccccc2NC(=O)COc2cc(C)ccc2C(C)C)CC1	34.3
CCOc1ccc(NC(=O)CCCN2C(=O)C(c3ccccc3)Oc3cccnc32)cc1 (configuration not stated)	3.12

SMILES	inhibition [%]
CC1(C)CC(=O)c2c(Cc3ccccc3)noc2C1	3.41
CCN(CC)CCn1c2c(c(SCC(=O)NCc3ccccc3)nc1=O)CCC2	8.95
Cc1ccc(S(=O)(=O)NCC(=O)NCC(=O)N(C)Cc2ccc3ccccc3c2)cc1C	31.9
Cc1cc(Br)ccc1OCC(=O)NNC(=O)Cc1ccccc1	-15.6
CCc1ccc(OCC(=O)NC(=S)Nc2ccc(F)cc2)c(Br)c1	9.95
Cc1cc(Br)ccc1OCC(=O)NNC(=O)CCc1ccccc1	29
O=C(COc1ccc(Cl)cc1Br)Nc1ccncc1	69.3
CCCc1nc2oc3c(NCCOCCO)ncnc3c2c2c1COC(C)(C)C2	-8.1
CCCN(CC(=O)Nc1ccc(F)c(F)c1F)CC(=O)Nc1c(C)n(C)n(-c2ccccc2)c1=O	37.8
COc1ccccc1-n1nnnc1SCC(=O)NC1CCCCC1	2.38
Cc1[nH]c(C)c(S(=O)(=O)Nc2cccc(Cl)c2C)c1C(=O)N1CCCC1	6.67
Cc1ccsc1/C=N/NC(=O)CN1CCN(Cc2ccccc2)CC1	-0.88
O=C(NCC1CCCO1)NC12CC3CC(CC(C3)C1)C2 (configuration not stated)	-2.4
COc1ccc(C(=O)NCC(=O)N/N=C/c2ccco2)cc1OC	-11.6
CCCCCC(=O)N/N=C/c1ccc([N+](=O)[O-])o1	73.3
O=C(COc1ccccc1[N+](=O)[O-])N/N=C/C=C/c1ccco1	12.5
CCOC(=O)N/N=C\c1ccc([N+](=O)[O-])o1	59.1
COC(=O)N/N=C/c1ccc([N+](=O)[O-])o1	70.7
Cc1cc(C)cc(OCC(=O)N/N=C/c2ccco2)c1	9.16
Cc1ccccc1OCC(=O)N/N=C/C=C/c1ccccc1	-6.11
COc1ccc(C(=O)NCC(=O)N/N=C/c2ccc(C)o2)cc1OC	24.5
